From PubChem BioAssay AID868 (SRMLSC, 2007)
The whole screen tested about 190,000 compounds, of which about 3,500 (1.8%) were called active.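 The calls were made as follows: active = inhibition above a set limit, 3 SD over mean compound inhibition (cut at about 8.4% in these data); inactive = the rest.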 This excerpt belongs to a sample that is enriched for actives.

Experiment: inhibitors of the yeast RAM network, primary screen, dse1pr::URA3 reporter, 5-FOA selection (AID 868);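 also: 0% = DMSO-only wells with no growth and 100% = 10 µM 1-NA-PP1 full growth; inhibition rescues growth on 5-FOA so higher OD means more RAM inhibition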
Conditions: S. cerevisiae dse1pr::URA3 reporter, 5-FOA growth OD615, 2 d; at 50 µM; hits give high values; analog-sensitive cbk1-as2 kinase mutant strain

SMILES	inhibition
O=C(CCC1CCCN(Cc2ccc(O)c(Cl)c2)C1)NCc1ccccc1F (stereo unspecified)	1.23% (inactive)
COc1ccc(C=Nc2cccc3ncccc23)cc1	0.48% (inactive)
COc1ccc(CCNc2cc(C)nc3c(-c4ccc(Cl)cc4)c(C)nn23)cc1OC	-0.42% (inactive)
Clc1ccc2nc(CSc3ccccc3)cn2c1	0.13% (inactive)
COCCn1c(C)cc(C(=O)COC(=O)/C=C/c2cccc(OC)c2)c1C	8.25% (inactive)
CC(C)=C1C2CCC1C1C(=O)N(NC(=O)c3ccco3)C(=O)C21 (stereo unspecified)	-1.09% (inactive)
Cc1ccnc(NS(=O)(=O)c2ccc(NC(=O)c3ccc(S(=O)(=O)N(C)C)cc3)cc2)n1	-0.41% (inactive)
Cc1cc(C)c(C2C3=C(Nc4c2c(C)nn4-c2ccccn2)c2ccccc2C3=O)c(C)c1 (stereo unspecified)	9.18% (active)
COc1ccc(OCC(=O)Nc2cc(C)c(Cl)cc2OC)c([N+](=O)[O-])c1	1.54% (inactive)
Cn1c(=O)n(Cc2ccco2)c(=N)c2c3c(sc21)CCCC3	1.37% (inactive)
CN(C)/C=C/C(=O)c1cnc2sccn2c1=O	3.34% (inactive)
CC(C)c1csc(CN2CCC(CO)(Cc3ccccc3)CC2)n1	1.22% (inactive)
Cc1cccc(NS(=O)(=O)c2ccc(C)c(C(N)=O)c2)c1	0.63% (inactive)
CCNC(=S)N(CCc1c(C)[nH]c2ccc(C)cc12)Cc1ccco1	9.53% (active)
CCOC(=O)c1cc2sccc2n1Cc1ccc(C#N)cc1	8.47% (active)
c1ccc(CSc2nnc(-c3ccco3)c(-c3ccco3)n2)cc1	0.53% (inactive)
CCS(=O)(=O)Nc1ccc(C2=NN(C(C)=O)C(c3cccs3)C2)cc1 (stereo unspecified)	-0.12% (inactive)
Cc1ccc(C(=O)N/C(=C/c2cccs2)C(=O)NCC2CCCO2)cc1 (stereo unspecified)	0.13% (inactive)
N#Cc1c(C(F)(F)F)cc(-c2ccccc2)nc1SCC(=O)N1CCOCC1	0.78% (inactive)
COc1ccc(C(=O)CN(C(=O)c2ccc(Cl)cc2)N2C(=O)c3ccccc3C2=O)cc1	4.27% (inactive)
O=c1oc(/C=C/c2ccccc2)nc2ccccc12	1.38% (inactive)

SMILES	inhibition
Cc1cc(C)cc(C(=O)N(CCc2ccccc2)C2=CC3CCC(C2)N3C)c1 (stereo unspecified)	0.13% (inactive)
Cc1ccccc1-c1nc(CS(=O)(=O)CC(=O)N2CCc3ccccc3C2)c(C)o1	3.54% (inactive)
COc1ccc(N2CCN(C(=O)/C(C#N)=C/c3ccccc3)CC2)cc1	8.69% (active)
COc1ccc(/C=C(\NC(=O)c2ccc(OCC(C)C)cc2)C(=O)OCc2ccco2)cc1	11.7% (active)
COc1ccc(NS(=O)(=O)c2ccc(NC(=S)NC(=O)CC(C)C)cc2)cc1	9.99% (active)
S=C1Nc2cc(Cl)ccc2Sc2ccccc21	0% (inactive)
O=C(NCCOc1ccccc1Cl)C(=O)Nc1ccccc1	4.17% (inactive)
CC12CN(NC(=O)c3ccc(Cl)cc3)C3(C#N)CC1CCC23C (stereo unspecified)	-0.13% (inactive)
CN(C)CCCNC(=S)NCc1ccc(Cl)cc1	0.25% (inactive)
CC1CCN(C(=S)c2ccc(-c3ccc(Cl)cc3Cl)o2)CC1	15.1% (active)
Cc1cnc(NC(=O)CSc2nnc(-c3ccc(Cl)cc3Cl)n2N)s1	2.06% (inactive)
N#CC(=C1SC=CS1)c1nc(-c2ccccc2)cs1	3.35% (inactive)
O=C(CN1CCN(C/C=C/c2ccccc2)CC1)Nc1ccc(F)cc1F	0.69% (inactive)
O=C(O)c1cnn2c(C(F)(F)F)cc(-c3ccccc3)nc12	0.53% (inactive)
Cc1cc(C)c(NC(=S)N2CCCC2C(=O)O)c(C)c1 (stereo unspecified)	-0.25% (inactive)
COc1ccc(/C=C2\SC(=N)N(c3ccc(F)cc3)C2=O)cc1	2.04% (inactive)
COc1cc(/C=C/C(=O)OCC(=O)Nc2cccc(Oc3ccccc3)c2)ccc1O	7.29% (inactive)
Cc1ccc(OC(=O)c2cc3ccccc3o2)cc1	0.41% (inactive)
Cc1ccc(CCC(=O)Nc2ncc(Cc3cc(Cl)ccc3Cl)s2)o1	14% (active)
O=C(O)c1ccc(NC(=O)c2cn(-c3ccccc3)nc2-c2ccc(Cl)cc2)cc1	6.63% (inactive)
CCOC(=O)CSc1nc2c(sc(=S)n2CCc2ccccc2)c(=O)n1Cc1ccco1	10.1% (active)

SMILES	inhibition
CC(NC(=O)CCC(=O)N1CCN(S(=O)(=O)c2ccc(Cl)cc2)CC1)c1ccccc1 (stereo unspecified)	2.73% (inactive)
CC(C)(C)C(=O)N(Cc1ccccc1)c1ccccn1	-0.12% (inactive)
CSc1c(SCc2ccccc2)cnn(Cc2ccccc2)c1=O	1.14% (inactive)
O=C(NCCCN1CCOCC1)c1ccccc1NS(=O)(=O)c1ccc(Br)cc1	1.86% (inactive)
COc1c(C)cc(C(=O)C2CCCN(S(=O)(=O)c3c(C)noc3C)C2)cc1C (stereo unspecified)	5.32% (inactive)
CC(=O)C1C(c2ccc(Cl)cc2)c2c(n[nH]c2C)CC1(C)O (stereo unspecified)	-0.49% (inactive)
O=C(/C=C/c1ccccc1Cl)Nc1ccc(S(=O)(=O)Nc2ncccn2)cc1	5.65% (inactive)
COCCN(C(=O)c1ccco1)c1nnc(-c2ccc(OC)cc2)s1	4.86% (inactive)
O=C(CN1CCN(S(=O)(=O)c2ccc(Br)cc2)CC1)Nc1ccccc1C(=O)c1ccccc1	3.25% (inactive)
Cc1c(C=O)n(C)n(-c2ccccc2)c1=O	2.38% (inactive)
CC(C)(C)N(Cc1ccccc1)C(=O)COC(=O)CCc1c[nH]c2ccccc12	10.3% (active)
Cc1ccc(C(=O)NCCNS(=O)(=O)c2ccccc2)cc1	0.27% (inactive)
COc1ccc(-c2[nH]ncc2CN(C)Cc2cc(C)[nH]n2)c(F)c1	0.37% (inactive)
O=C(c1ccc(F)cc1)c1cn(Cc2ccc(F)cc2)c2cc3c(cc2c1=O)OCCO3	9.62% (active)
COC(=O)CSc1nc(C2CC2)nc2ccccc12	-0.4% (inactive)
Clc1ccc(CSc2nnc(/C=C/c3ccccc3)o2)c(Cl)c1	9.57% (active)
Cc1ccc(-c2csc3nnc(SCC(=O)NCc4ccco4)n23)cc1	0.13% (inactive)
NS(=O)(=O)c1ccc(NC(=S)NC(=O)c2cccc(Br)c2)cc1	15.5% (active)
CCOC(=O)c1cnc(-c2ccccc2)nc1Oc1ccc(C)cc1	6.51% (inactive)
